Data taken from PubChem BioAssay (Tox21).
Records with an inconclusive call do not appear. A number with no mark means an inactive call. Activity calls are given as the source filed them. The call rests on the fitted dose curve; in most records, active means well fitted inhibition curve with a large enough effect in the repeat runs; inconclusive means weak or mixed curves; inactive means no such curve, though single readings can be large or run the other way.

biological target: Cytochrome P450 3A4 (Homo sapiens) (UniProt P08684); experiment: Cytochrome P450 Family 3 Subfamily A Member 4 (CYP3A4) small molecule antagonists: luciferase reporter qHTS assay (AID 1671201); conditions: P450-Glo CYP3A4 enzyme, luciferin luminescence, 1 h; series mostly up to 115 µM; activity change, negative = inhibition: at the top concentration; further: nearly all actives have a fitted effect of over 50% in size
Procedure, shortened: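 Setup: enzyme-substrate mix, compound pin transfer, 10 min RT. Reaction: NADPH regeneration solution, 1 h RT. Readout: detection reagent stops turnover, luminescence measured after 20 min, expressed in relative luminescence units.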
On the % scale 0 is the no-effect control and ±100 the full control effect; potency means the concentration at half of the fitted maximal effect.

Chain of Cytochrome P450 3A4 (Homo sapiens) (P08684 whole entry, looked up): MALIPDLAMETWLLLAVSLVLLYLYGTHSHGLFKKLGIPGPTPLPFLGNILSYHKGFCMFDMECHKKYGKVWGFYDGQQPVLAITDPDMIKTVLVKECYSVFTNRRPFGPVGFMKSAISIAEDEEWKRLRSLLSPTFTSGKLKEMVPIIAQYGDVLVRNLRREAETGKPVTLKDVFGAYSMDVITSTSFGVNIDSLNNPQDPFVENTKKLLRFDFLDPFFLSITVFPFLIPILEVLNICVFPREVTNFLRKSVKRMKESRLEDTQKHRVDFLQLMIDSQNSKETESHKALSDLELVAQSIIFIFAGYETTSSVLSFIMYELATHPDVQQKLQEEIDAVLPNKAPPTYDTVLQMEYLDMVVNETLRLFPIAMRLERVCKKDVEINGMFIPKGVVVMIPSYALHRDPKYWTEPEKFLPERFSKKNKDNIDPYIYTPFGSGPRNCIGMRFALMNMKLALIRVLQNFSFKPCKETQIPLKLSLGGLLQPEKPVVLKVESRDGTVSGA

Structure (SMILES) | activity change, negative = inhibition | Potency
CC(C)(C)c1n[nH]c(=S)n(N)c1=O | -1.78% | –
CC1COc2ccccc2N1 (stereo not given) | -42.1% | –
Cc1cccc(C)c1OCC(C)N (stereo not given) | 1.05% [at 52.9 µM] | –
CCCCN | -0.131% [at 52.9 µM] | –
CC[C@H](C)C(=O)O[C@H]1C[C@H](O)C=C2C=C[C@H](C)[C@H](CC[C@@H](O)C[C@@H](O)CC(=O)O)[C@H]21 | 6.78% | –
CCNC(=O)C1CC(C)CCC1C(C)C (stereo not given) | – | 17.8 µM (active)
CCCCCCCC/C=C\CCCCCCCC(=O)OCCCC | -4.05% [at 23.6 µM] | –
Nc1ccc([N+](=O)[O-])c(N)c1 | 4.98% | –
CC(=O)/C=C/C1C(C)=CCC(C)C1(C)C (stereo not given) | – | 25.2 µM (active)
CC(C)(C)OC(=O)c1ccc(O)cc1 | 17.9% | –
COc1cc(NS(=O)(=O)c2ccc(N)cc2)nc(OC)n1 | 0.613% [at 52.9 µM] | –
CC(C(=O)O)c1ccc2c(c1)CC(=O)c1ccccc1S2 (stereo not given) | -7.81% [at 52.9 µM] | –
CN1C(C)(C)CCCC1(C)C | 8.64% [at 52.9 µM] | –
C[C@@H]1O[C@@H](O[C@@H]2[C@@H](O)[C@H](OCCc3ccc(O)c(O)c3)O[C@H](CO[C@@H]3O[C@H](CO)[C@@H](O)[C@H](O)[C@H]3O)[C@H]2OC(=O)/C=C/c2ccc(O)c(O)c2)[C@H](O)[C@H](O)[C@H]1O | 7.91% | –
CC(C)C(=O)OCCc1ccccc1 | 4.85% | –
COc1ccc(-c2cc(=O)c3c(O)cc(O[C@@H]4O[C@H](CO[C@@H]5O[C@@H](C)[C@H](O)[C@@H](O)[C@H]5O)[C@@H](O)[C@H](O)[C@H]4O)cc3o2)cc1O | -5.54% [at 52.9 µM] | –
CCN(C)C(=O)Oc1cccc([C@H](C)N(C)C)c1 | 3.22% [at 52.9 µM] | –
CC(CC=O)CCCC(C)(C)O (stereo not given) | -12.4% | –
Cc1ccsc1/C=C/C1=NCCCN1C | -6.81% [at 52.9 µM] | –
COCCc1ccc(OCC2CO2)cc1 (stereo not given) | 9.18% [at 52.9 µM] | –
C[C@H](N)[C@H](O)c1cccc(O)c1 | 3.81% [at 52.9 µM] | –
Cc1c(I)c(=O)n(-c2ccccc2)n1C | 0.174% [at 52.9 µM] | –
Nc1ccc(S(=O)(=O)Nc2ccc(Cl)nn2)cc1 | 3.5% [at 52.9 µM] | –
OCCN(CCO)c1cccc(Cl)c1 | -16.7% | –
CCCCCCCCC(=O)Cl | -4.45% | –
CC(CN)CC(C)(C)CCN (stereo not given) | – | 5.16 µM (active)
Cc1ccccc1OCC(O)CO (stereo not given) | 2.19% [at 52.9 µM] | –
Oc1cn2c(n1)Nc1ccc(Cl)c(Cl)c1C2 | 40.9% [at 23.6 µM] | –
Brc1ccc(-c2ccccc2)cc1 | 0.432% | –
CCO[Si](CCCS)(OCC)OCC | – | 35.6 µM (active)
